Experimental findings from ChEMBL document CHEMBL1961873, “Compounds: GSK PKIS; Assays: Nanosyn kinase panel” (2012) are described below.

Test [1] addresses Sphingosine kinase 1 (Homo sapiens) (UniProt Q9NYA1). The conditions noted are these: at 1 µM.
Test [2] concerns the target T1, Sphingosine kinase 2 (Homo sapiens) (UniProt Q9NRA0).
T1 sequence (whole entry): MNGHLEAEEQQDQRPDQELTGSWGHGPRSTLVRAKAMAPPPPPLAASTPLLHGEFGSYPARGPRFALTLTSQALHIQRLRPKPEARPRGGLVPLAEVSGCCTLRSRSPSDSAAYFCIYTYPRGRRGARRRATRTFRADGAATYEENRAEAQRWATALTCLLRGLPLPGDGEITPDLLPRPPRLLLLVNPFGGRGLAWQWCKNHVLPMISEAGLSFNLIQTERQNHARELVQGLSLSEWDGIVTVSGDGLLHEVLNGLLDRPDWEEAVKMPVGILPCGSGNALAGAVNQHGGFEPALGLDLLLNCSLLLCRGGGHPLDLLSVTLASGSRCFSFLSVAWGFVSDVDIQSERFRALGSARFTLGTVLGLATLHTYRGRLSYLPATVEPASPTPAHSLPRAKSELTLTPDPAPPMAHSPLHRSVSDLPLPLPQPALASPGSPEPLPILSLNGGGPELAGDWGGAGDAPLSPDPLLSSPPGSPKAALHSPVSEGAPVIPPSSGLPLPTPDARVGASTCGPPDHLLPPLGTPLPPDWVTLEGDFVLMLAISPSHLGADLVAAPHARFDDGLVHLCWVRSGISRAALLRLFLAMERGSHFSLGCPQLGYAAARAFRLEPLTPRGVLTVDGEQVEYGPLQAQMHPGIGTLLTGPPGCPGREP
To be noted: at 0.1 µM.

Test [3] addresses T1, Sphingosine kinase 2 (Homo sapiens). To be noted: at 1 µM.
The target in test [4] is Casein kinase II subunit alpha (Homo sapiens) (UniProt P68400). The conditions noted are these: at 0.1 µM.
The target is the same in test [5]. The conditions noted are these: at 1 µM.
Test [6] deals with T2, Inhibitor of nuclear factor kappa-B kinase subunit alpha (Homo sapiens) (UniProt O15111).
T2 sequence (whole entry): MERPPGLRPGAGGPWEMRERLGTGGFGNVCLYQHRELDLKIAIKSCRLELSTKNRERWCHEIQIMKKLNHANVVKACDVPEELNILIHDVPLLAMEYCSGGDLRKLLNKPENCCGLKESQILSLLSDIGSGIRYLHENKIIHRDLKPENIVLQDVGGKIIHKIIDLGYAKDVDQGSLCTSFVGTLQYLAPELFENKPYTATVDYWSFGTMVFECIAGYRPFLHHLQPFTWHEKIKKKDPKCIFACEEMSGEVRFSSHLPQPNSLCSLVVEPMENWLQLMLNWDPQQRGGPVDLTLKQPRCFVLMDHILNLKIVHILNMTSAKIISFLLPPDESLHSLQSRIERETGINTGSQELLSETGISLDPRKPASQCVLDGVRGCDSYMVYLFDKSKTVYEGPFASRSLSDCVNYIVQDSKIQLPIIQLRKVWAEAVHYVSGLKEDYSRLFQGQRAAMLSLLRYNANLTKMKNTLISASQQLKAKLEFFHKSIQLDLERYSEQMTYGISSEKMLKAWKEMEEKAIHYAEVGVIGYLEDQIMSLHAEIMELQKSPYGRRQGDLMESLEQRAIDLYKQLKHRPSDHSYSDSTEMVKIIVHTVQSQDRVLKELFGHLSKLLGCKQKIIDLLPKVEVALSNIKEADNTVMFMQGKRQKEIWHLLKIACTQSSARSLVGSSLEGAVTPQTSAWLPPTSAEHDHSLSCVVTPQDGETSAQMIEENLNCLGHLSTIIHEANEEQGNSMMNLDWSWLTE
To be noted: at 0.1 µM.

The target of test [7] is T2, Inhibitor of nuclear factor kappa-B kinase subunit alpha (Homo sapiens). The conditions noted are these: at 1 µM.
The target in test [8] is T3, Inhibitor of nuclear factor kappa-B kinase subunit beta (Homo sapiens) (UniProt O14920).
T3 sequence (whole entry): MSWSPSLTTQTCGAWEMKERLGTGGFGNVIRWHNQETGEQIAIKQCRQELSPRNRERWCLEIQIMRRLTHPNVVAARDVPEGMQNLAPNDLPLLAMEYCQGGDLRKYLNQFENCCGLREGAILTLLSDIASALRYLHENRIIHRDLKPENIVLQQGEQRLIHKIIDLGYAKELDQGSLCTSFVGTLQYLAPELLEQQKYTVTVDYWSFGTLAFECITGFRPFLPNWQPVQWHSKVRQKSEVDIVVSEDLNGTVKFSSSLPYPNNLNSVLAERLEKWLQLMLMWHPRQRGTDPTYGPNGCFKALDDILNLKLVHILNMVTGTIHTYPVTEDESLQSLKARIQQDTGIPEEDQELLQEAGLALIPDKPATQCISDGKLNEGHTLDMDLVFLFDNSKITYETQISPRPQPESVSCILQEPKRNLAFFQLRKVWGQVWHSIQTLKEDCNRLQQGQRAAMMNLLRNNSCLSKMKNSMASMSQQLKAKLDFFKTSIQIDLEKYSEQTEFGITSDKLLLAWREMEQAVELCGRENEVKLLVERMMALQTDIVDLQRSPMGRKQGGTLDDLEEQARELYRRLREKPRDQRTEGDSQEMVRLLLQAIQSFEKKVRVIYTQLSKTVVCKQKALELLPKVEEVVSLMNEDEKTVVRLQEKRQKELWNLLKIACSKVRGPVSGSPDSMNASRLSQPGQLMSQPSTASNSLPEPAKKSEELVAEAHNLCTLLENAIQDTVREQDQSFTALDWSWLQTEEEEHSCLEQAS
To be noted: at 0.1 µM.

The target of test [9] is T3, Inhibitor of nuclear factor kappa-B kinase subunit beta (Homo sapiens). The conditions noted are these: at 1 µM.
The target of test [10] is T4, Inhibitor of nuclear factor kappa-B kinase subunit epsilon (Homo sapiens) (UniProt Q14164).
T4 sequence (whole entry): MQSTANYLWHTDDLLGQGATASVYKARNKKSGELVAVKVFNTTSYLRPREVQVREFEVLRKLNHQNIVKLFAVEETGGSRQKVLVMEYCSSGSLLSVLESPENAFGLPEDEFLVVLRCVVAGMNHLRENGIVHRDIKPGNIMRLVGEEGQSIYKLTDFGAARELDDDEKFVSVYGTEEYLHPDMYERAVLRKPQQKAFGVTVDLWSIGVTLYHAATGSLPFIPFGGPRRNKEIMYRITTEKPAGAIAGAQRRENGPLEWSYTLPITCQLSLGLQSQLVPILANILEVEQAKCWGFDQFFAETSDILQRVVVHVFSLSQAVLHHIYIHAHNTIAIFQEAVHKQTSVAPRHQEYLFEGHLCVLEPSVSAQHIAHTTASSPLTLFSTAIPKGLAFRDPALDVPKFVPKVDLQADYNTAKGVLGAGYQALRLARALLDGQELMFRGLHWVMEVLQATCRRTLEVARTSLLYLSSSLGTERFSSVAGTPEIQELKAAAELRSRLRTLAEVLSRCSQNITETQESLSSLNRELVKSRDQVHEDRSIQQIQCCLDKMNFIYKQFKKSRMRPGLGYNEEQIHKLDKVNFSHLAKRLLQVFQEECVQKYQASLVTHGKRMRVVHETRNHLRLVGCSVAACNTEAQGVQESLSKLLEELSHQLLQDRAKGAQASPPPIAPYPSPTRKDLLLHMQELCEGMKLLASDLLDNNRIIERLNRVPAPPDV
The conditions noted are these: at 0.1 µM.

For test [11], the target named is T4, Inhibitor of nuclear factor kappa-B kinase subunit epsilon (Homo sapiens). To be noted: at 1 µM.
Test [12] deals with T5, Serine/threonine-protein kinase Nek1 (Homo sapiens) (UniProt Q96PY6).
T5 sequence (whole entry): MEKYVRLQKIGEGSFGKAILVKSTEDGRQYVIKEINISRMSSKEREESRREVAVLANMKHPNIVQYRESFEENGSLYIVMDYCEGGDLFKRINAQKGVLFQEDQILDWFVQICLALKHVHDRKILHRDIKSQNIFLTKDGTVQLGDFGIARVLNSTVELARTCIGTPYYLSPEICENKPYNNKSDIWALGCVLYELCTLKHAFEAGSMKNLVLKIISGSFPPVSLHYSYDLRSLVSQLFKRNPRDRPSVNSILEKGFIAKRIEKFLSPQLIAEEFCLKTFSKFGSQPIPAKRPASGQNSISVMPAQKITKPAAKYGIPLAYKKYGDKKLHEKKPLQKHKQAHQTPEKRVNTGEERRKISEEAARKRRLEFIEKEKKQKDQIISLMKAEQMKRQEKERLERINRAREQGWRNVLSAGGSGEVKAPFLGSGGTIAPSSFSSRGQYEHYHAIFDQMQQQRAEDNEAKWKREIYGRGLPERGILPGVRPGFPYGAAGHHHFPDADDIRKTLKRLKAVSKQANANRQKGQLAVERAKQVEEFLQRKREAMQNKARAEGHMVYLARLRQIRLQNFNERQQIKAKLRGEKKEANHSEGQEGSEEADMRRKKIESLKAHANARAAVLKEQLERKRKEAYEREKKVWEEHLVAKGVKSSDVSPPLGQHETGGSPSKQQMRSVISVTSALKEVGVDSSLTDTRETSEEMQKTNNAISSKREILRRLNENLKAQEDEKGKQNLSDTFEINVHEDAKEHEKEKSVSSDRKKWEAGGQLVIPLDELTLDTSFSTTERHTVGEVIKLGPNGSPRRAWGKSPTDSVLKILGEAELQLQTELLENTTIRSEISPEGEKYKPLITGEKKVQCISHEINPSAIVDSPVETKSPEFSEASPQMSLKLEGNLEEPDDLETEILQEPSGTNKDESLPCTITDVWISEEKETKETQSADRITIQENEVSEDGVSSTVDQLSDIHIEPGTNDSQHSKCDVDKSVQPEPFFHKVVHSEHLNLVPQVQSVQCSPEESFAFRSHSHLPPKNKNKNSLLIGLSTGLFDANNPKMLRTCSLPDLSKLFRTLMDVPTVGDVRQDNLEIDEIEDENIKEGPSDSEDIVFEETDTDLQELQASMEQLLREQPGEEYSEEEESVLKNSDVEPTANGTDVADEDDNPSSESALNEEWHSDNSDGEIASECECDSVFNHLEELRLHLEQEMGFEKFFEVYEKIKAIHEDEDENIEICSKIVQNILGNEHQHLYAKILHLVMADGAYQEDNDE
To be noted: at 0.1 µM.

In test [13] the target is T5, Serine/threonine-protein kinase Nek1 (Homo sapiens). To be noted: at 1 µM.
For test [14], the target named is T6, Serine/threonine-protein kinase Nek2 (Homo sapiens) (UniProt P51955).
T6 sequence (whole entry): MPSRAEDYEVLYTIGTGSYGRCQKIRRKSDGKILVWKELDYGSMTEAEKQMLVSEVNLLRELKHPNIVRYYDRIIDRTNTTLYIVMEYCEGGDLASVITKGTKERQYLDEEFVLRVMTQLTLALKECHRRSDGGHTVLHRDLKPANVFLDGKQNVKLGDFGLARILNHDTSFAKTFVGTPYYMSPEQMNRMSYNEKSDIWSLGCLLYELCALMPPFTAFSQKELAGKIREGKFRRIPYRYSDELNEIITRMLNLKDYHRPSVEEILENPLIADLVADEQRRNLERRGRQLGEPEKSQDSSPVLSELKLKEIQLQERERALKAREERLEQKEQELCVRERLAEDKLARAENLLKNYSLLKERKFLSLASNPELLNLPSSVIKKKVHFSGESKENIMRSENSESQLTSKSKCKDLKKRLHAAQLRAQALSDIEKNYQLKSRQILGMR
The conditions noted are these: at 0.1 µM.

For test [15], the target named is T6, Serine/threonine-protein kinase Nek2 (Homo sapiens). To be noted: at 1 µM.
Test [16] addresses Serine/threonine-protein kinase Nek6 (Homo sapiens) (UniProt Q9HC98). To be noted: at 0.1 µM.
For test [17] the target is unchanged. To be noted: at 1 µM.
Test [18] has as its target Serine/threonine-protein kinase Nek7 (Homo sapiens) (UniProt Q8TDX7). To be noted: at 0.1 µM.
For test [19] the target is unchanged. The conditions noted are these: at 1 µM.
Test [20] addresses T7, Serine/threonine-protein kinase Nek9 (Homo sapiens) (UniProt Q8TD19).
T7 sequence (whole entry): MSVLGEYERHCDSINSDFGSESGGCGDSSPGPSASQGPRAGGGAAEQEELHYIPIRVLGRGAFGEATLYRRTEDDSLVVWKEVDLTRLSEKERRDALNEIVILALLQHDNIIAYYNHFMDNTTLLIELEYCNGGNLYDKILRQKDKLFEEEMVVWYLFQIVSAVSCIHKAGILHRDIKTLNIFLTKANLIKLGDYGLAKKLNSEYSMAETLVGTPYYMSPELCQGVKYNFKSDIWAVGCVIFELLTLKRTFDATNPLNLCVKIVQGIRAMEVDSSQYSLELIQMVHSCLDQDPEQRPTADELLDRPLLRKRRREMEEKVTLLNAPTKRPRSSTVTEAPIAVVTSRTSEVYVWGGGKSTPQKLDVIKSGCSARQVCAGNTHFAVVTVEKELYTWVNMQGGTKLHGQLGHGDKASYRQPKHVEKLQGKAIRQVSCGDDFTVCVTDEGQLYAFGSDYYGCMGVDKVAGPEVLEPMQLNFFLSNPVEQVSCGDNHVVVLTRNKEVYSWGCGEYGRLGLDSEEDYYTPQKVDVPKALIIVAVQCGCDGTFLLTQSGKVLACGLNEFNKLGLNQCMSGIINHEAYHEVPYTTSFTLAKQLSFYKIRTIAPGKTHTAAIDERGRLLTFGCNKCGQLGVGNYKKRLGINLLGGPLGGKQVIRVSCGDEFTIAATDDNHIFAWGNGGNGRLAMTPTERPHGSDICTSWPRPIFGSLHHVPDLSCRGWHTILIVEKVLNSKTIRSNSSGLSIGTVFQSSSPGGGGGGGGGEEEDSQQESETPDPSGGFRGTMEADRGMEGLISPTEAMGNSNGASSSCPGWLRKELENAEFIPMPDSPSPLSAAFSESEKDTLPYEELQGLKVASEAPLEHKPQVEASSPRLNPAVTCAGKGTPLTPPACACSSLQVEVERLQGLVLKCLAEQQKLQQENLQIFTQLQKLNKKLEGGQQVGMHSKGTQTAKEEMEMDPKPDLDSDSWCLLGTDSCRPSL
The conditions noted are these: at 0.1 µM.

Sequence of Casein kinase II subunit alpha (Homo sapiens) (P68400 whole entry, looked up): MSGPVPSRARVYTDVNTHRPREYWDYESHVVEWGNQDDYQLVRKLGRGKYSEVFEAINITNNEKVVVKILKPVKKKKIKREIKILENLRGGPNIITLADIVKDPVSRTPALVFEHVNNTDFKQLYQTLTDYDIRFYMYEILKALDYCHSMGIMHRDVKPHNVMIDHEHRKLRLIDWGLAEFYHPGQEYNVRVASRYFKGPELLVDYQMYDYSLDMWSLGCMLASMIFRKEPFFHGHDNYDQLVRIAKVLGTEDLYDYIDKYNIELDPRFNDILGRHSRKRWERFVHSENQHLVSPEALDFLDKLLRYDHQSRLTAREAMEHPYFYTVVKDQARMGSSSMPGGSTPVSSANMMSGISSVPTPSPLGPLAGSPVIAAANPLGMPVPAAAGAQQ
Sequence of Serine/threonine-protein kinase Nek6 (Homo sapiens) (Q9HC98 whole entry): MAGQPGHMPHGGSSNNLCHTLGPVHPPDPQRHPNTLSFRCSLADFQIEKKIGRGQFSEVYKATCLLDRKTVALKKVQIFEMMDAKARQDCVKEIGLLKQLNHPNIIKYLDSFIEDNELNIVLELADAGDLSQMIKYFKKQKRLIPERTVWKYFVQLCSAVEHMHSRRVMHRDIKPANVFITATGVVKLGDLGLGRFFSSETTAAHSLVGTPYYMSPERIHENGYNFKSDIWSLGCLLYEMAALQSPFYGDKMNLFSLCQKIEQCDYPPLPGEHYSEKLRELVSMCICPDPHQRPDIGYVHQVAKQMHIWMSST
Sequence of Serine/threonine-protein kinase Nek7 (Homo sapiens) (Q8TDX7 whole entry, looked up): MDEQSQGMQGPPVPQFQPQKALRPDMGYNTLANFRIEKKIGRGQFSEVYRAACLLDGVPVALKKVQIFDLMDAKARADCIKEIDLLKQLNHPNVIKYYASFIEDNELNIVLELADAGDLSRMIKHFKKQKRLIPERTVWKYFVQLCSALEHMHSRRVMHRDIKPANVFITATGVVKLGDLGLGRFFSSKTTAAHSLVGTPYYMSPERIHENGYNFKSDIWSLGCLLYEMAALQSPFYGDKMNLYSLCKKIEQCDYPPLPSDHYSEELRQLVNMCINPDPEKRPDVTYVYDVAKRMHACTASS
Sequence of Sphingosine kinase 1 (Homo sapiens) (Q9NYA1 whole entry): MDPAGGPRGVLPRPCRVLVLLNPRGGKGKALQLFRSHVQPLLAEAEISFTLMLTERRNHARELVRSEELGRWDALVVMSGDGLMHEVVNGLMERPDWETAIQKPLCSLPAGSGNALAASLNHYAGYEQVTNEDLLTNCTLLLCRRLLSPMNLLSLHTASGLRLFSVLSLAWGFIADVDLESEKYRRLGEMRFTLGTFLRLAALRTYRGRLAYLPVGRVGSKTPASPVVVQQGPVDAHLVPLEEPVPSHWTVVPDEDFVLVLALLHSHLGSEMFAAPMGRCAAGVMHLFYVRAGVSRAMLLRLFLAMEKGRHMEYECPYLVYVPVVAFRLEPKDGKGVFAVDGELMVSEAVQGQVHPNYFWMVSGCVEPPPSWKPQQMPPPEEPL

Take `CNC(=O)c1sc(-n2cnc3cc(OC)c(OC)cc32)cc1OCc1ccccc1C(F)(F)F`: the inhibition in test [1] is -2.69%; in test [2], -1.57%; in test [3] it was -1.5%; in [4], 5.33%; in [5], 1.77%; in [6], 9.1%. In addition, the inhibition is 6.49% in [7]; 4.41% in test [8]; 2.57% in [9]; 7.72% in test [10]; 5.28% in [11]; 1.76% in test [12]. The inhibition in test [13] came to 2.01%; in [14], 3.26%; in [15], 4.32%; in [16], 1.25%; in test [17], 1.86%; in test [18], 1.64%. Further, the inhibition is -2.15% in test [19] and 7.04% in test [20].

Usually inhibition stands for the drop in the measured response relative to a control, in per cent.
